The entries come from a sample that favours hits as a whole.
Methyltransferases: Primary Screen for Target Class Profiling of Small Molecule Inhibitors of Methyltransferases | AID 1745853, 2022 | purified enzyme, MTase-Glo SAH luminescence; hits give low values | calls only at 40 µM | hit rate 3.9% among 25,000; call rule not given here
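Each enzyme was assayed with SAM and its substrate. SAH formation detected by MTase-Glo luminescence; single-point 40 uM screen[…].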
Calls only; - = inactive; + = active, no number; ! = not confirmed by another sample.

SMILES	Methyltransferases
O=C(CCc1ccccc1)c1c(O)c([C@@H]2O[C@H](CO)[C@@H](O)[C@H](O)[C@H]2O)c(O)c([C@@H]2O[C@H](CO)[C@@H](O)[C@H](O)[C@H]2O)c1O	+
CC1(C(=O)NC2CCCCCC2)Cn2c(cc3sccc32)C(=O)N1Cc1ccccc1Cl (stereo not drawn)	-
COc1cccc(NC(=O)Cn2c(=O)oc3cc(S(=O)(=O)N4CCC(C)CC4)ccc32)c1	-
CC(C)CCNC(=O)C1(C)Cn2nc(C(=O)NCc3ccc(Cl)cc3)cc2C(=O)N1C (stereo not drawn)	-
COc1ccc(C(=O)NC[C@H]2Cn3ccnc3CO2)cc1	-
C=C1CCC2C(C)(C)CCC[C@]2(C)[C@H]1C/C=C(\CO)C(=O)C(=O)O (stereo partly drawn)	-
CC(C)=CCC(O)/C(C)=C/CO[C@@H]1O[C@H](CO)[C@@H](O)[C@H](O)[C@H]1O (stereo partly drawn)	+
CCCCN1C(=O)c2cc3c(OC)ccc(OC)c3n2CC1(C)C(=O)NC1CCCC1 (stereo not drawn)	-
CC(C)n1nc(CNC(=O)Cc2ccc(F)cc2)c2ccccc21	-
CCCN1C(=O)c2c(C(=O)NCc3cc(OC)ccc3OC)ncn2CC1(C)C(=O)NCc1ccc(F)cc1 (stereo not drawn)	-
COc1c2c(c(C)c3c1C(=O)OC3)O[C@@]1(C)CC(O)C(C(C)(C)O)[C@](C)(CCC(=O)O)[C@H]1C2 (stereo partly drawn)	-
COc1ccc(CNC(=O)c2cnc3c(c2)N(C(=O)CCc2ccccc2)CCC3)cc1OC	-
COc1ccc(Cl)cc1NC(=O)Cn1nc2cc(C)nc(Nc3ccccc3)n2c1=O	-
Cc1ccc(N2C(=O)c3ccc(-c4ccco4)n3CC2(C)C(=O)NC2CCCC2)cc1 (stereo not drawn)	-
COc1ccccc1CNC(=O)C1(C)Cn2nc(-c3ccccc3)cc2C(=O)N1c1cccc(Cl)c1C (stereo not drawn)	-
Cc1ccc(C)c(N2CCN(C(=O)CN(C)S(=O)(=O)c3ccc4[nH]c5c(c4c3)CCCC5)CC2)c1	-
c1nc(NCC2CCOC2)c2cc(-c3ccc4c(c3)OCO4)ccc2n1 (stereo not drawn)	+
Cc1cc(C)c(NC(=O)N(Cc2ccc3c(c2)Cc2ccccc2-3)C2CCCCCC2)c(C)c1	+
COc1ncccc1-c1cc2c(nc1OC)nc(CCc1ccccc1)n2C	-
COc1ccccc1CN1C(=O)c2cc3ccccc3n2CC1(C)C(=O)NCCCOC(C)C (stereo not drawn)	-
O=C(CCc1nnc2n(Cc3ccc(F)cc3)c(=O)c3ccccc3n12)N1CCN(c2ccccc2)CC1	-
O=S(=O)(Nc1ccc(F)cc1)c1ccc2[nH]c3c(c2c1)CCCC3	-
CCNC(=O)c1cc2n(n1)CC(C)(C(=O)NCc1ccc(F)cc1)N(C)C2=O (stereo not drawn)	-
N#Cc1ccc(CN2CCC3(CNc4ccccc4[S+](=O)([O-])N3)C2)cc1 (stereo not drawn)	-
CCN(CC)CC(O)Cn1c2c(c3cc(C)ccc31)CCCC2=O (stereo not drawn)	-
SMILES	Methyltransferases
CC(C)c1cc(CNc2nc(Nc3cc(C4CC4)[nH]n3)cc(N3CCN(C)CC3)n2)on1	+
CCC(C)NC(=O)Cn1nc2n(Cc3ccccc3)c(=O)c3ccc(C(=O)NCC(C)C)cc3n2c1=O (stereo not drawn)	-
CCCn1c(=O)c2ccccc2n2c(SCC(=O)Nc3cccc(C)c3)nnc12	-
Cc1cc2nn(CC(=O)Nc3cccc(Cl)c3)c(=O)n2c(Nc2ccccc2C)n1	-
COC(=O)COc1ccc2c(-c3ccccc3)cc(=O)oc2c1C	-
COc1ccccc1-c1cccc(CN2CCC(NC(C)=O)CC2)c1	-
CCC(C)N1C(=O)c2cc3occc3n2CC1(C)C(=O)NC1CCCCCC1 (stereo not drawn)	-
CSc1ccc2c(c1)C(N1CCN(C)CC1)Cc1ccccc1S2 (stereo not drawn)	+
CC1CCN(CCCNC(=O)CCc2nnc3n(Cc4ccccc4)c(=O)c4ccccc4n23)CC1	+
Cc1cccc(N2C(=O)c3cc(-c4cccs4)nn3CC2(C)C(=O)NC2CCCCC2)c1C (stereo not drawn)	-
CC1(C(=O)NC2CCCCCC2)Cn2c(cc3sccc32)C(=O)N1C1CCCc2ccccc21 (stereo not drawn)	-
CC1(C(=O)NC2CCCCC2)Cn2c(ccc2-c2ccccc2)C(=O)N1CCc1cccs1 (stereo not drawn)	-
CC(C)(C)c1cc(/C=C(\C#N)C(N)=S)cc(C(C)(C)C)c1O	+
C=CC(C)(O)CC/C=C(\C)COC1O[C@H](CO)[C@@H](O)[C@H](O)[C@H]1O (stereo partly drawn)	+
Cc1ccc(CNC(=O)C2(C)Cn3nc(C(=O)NCCN4CCCCC4)cc3C(=O)N2C)cc1 (stereo not drawn)	-
CCc1ccccc1NC(=O)Cn1nc2n(C)c(=O)c3ccc(C(=O)NC4CCCCC4)cc3n2c1=O	-
COc1cccc(-c2ccc(C(=O)N3CCC(NC(=O)N(C)C)CC3)cc2)c1	-
O=S(=O)(c1cccc(-c2nc(-c3ccccc3)no2)c1)N1CCN(c2ccc(Cl)cc2)CC1	-
Cc1ccc(NC(=O)N2CCN(c3nnnn3-c3ccccc3)CC2)cc1	-
CCC(C)NC(=O)c1ccc2c(=O)n(Cc3ccccc3)c3nn(CC(N)=O)c(=O)n3c2c1 (stereo not drawn)	-
CCCn1c(=O)c2ccccc2n2c(SCC(=O)Nc3cc(OC)cc(OC)c3)nnc12	-
Cc1nnc(C[C@@H]2C=C(c3ccc(Cl)cc3)c3ccccc3-n3c(C)nnc32)o1	+
Cc1ccc(N2C(=O)c3cc4sccc4n3CC2(C)C(=O)NC2CCCC(C)C2C)cc1C (stereo not drawn)	-
O=C(NC1CCCC1)c1ccc2c(=O)n(Cc3ccccc3)c3nn(Cc4ccccc4F)c(=O)n3c2c1	-
CCCn1c(=O)c2cc(Cl)ccc2n2c(SCC(=O)Nc3ccc(C)cc3C)nnc12	-
SMILES	Methyltransferases
CC1(C(=O)NC2CCCC2)Cn2c(ccc2-c2ccccc2)C(=O)N1CCCc1ccccc1 (stereo not drawn)	-
CCOCCCN1C(=O)c2c(NC(C)=O)c3cc(F)ccc3n2CC1(C)C(=O)NCCC(C)C (stereo not drawn)	-
COc1ccc(Br)cc1CNC(=O)c1ccc(N2C(=O)Cn3c(cc4sccc43)C2=O)cc1	-
Cc1ccc(CNC(=O)c2cc3n(n2)CC(C)(C(=O)NC2CCCCC2)N(C)C3=O)cc1 (stereo not drawn)	-
Cc1nc(CCNc2cc(C3CC(O)C3)nc(N)n2)nc2c1CCC2 (stereo not drawn)	-
CCCC1(CCC)CCC2(CCN(CCCN(CC)CC)C2)CC1	+
CCOc1cc2ncc(C#N)c(Nc3ccc(F)c(Cl)c3)c2cc1NC(=O)/C=C/CN(C)C	+
CCCn1c(=O)c2cc(F)ccc2n2c(SCC(=O)Nc3cccc(Cl)c3)nnc12	-
COc1cccc(-c2ccc([C@@H](Oc3cc(-c4ccc(C[C@H](N)C(=O)O)cc4)nc(N)n3)C(F)(F)F)cc2)c1	-
CCOC(=O)c1cc2n(n1)CC(C)(C(=O)NC1CCCC1)N(c1ccc(C)cc1C)C2=O (stereo not drawn)	-
C=C(C(=O)O)C1CC(O)C2(C)CCCC(=C)C2C1 (stereo not drawn)	+
Cn1c(=O)c2ccc(C(=O)NC3CCCC3)cc2n2c(=O)n(CC(=O)Nc3cccc(F)c3)nc12	-
